Compounds with a hit are over-represented: about 19% of the library has one in this group of screens.
MCF10A rerep: inducers of DNA re-replication in MCF 10A breast cells; MCF 10A DNA re-replication, Hoechst nuclear intensity, 48 h; Potency, µM (highest dose often 46.1 µM), for the others: top-dose activity, positive = re-replication, most hits filed as activators; 2.9% of 350,000 active; AID 624296; also: potency is read from the fitted curve at half-maximal effect; % of control where 0% means no effect; nearly all actives have a fitted effect of over 50% in size
Chronic BCR inh: blocks chronic active B-cell receptor signaling. AID 493014. Potency, µM (titrated, usually from 46.1 µM), without a hit: top-dose activity change, negative = inhibition, hits mostly inhibitors. 0.05% of 340,000 active. ABC-DLBCL IkBa-CBG/CBR reporter, luminescence ratio, 4 h; active = well fitted inhibition curve with a large enough effect in the signal ratio, with a control signal flat, not every such curve was filed as active; inconclusive = small, poorly fitted or top-dose-only effect, or effect the other way, or a change in a side signal; the % refers to the signal ratio;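 also: potency is read from the fitted curve at half-maximal effect; plate controls were basal doxycycline-induced cells for no effect and cells given 10 µM MG132 for full effect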
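TMD8 ABC-DLBCL cells carrying doxycycline-inducible green luciferase fused to IkappaBalpha plus unfused red luciferase were exposed to compounds (up to 46 uM) for 4 hrs at 37C. Activity came from the overlap-corrected green/red luminescence ratio.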
TDP1 cell CPT: growth inhibition of DT40 Tdp1-/-;hTDP1 cells with camptothecin (screen for TDP1 inhibitors) | Potency, µM (doses to about 46.2 µM), for inactives: top-dose activity change, negative = growth inhibition, most hits filed as inhibitors | chicken DT40 Tdp1-/-;hTDP1 cells + 20 nM CPT, ATP luminescence, 48 h | 12% of 420,000 active | AID 686979; also: potency is read from the fitted curve at half-maximal effect; % is scaled to controls: 0 for no effect and ±100 for the full control effect; nearly all actives have a fitted effect of over 55% in size
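Cell growth measured by CellTiter-Glo luminescence after a minimum 48 h, 37 C compound exposure with 20 nM CPT in Tdp1-knockout DT40 cells stably expressing hTDP1, seeded 400/well; qHTS titration format.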
SW480 rereplic: inducers of DNA re-replication in SW480 colon cancer cells; Potency, µM (top dose mostly 46.1 µM), for the others: at the highest dose re-replication activation, hits mostly activators; SW480 DNA re-replication, Hoechst DNA content imaging, 48 h; 1.8% of 340,000 active; also: potency is read from the fitted curve at half-maximal effect; % of control where 0% means no effect; nearly all actives have a fitted effect of over 55% in size
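Treated cells incubate 48 hr (37 C, 5% CO2), are stained 40 min with Hoechst, and nuclear fluorescence is enumerated; a rise in nuclei with high DNA signal marks re-replication.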
TDP1 cell noCPT: qHTS for Inhibitors of human tyrosyl-DNA phosphodiesterase 1 (TDP1): qHTS in cells in absence of CPT; DT40 Tdp1-/- hTDP1 cells, no CPT, ATP luminescence, 48 h; Potency, µM (titrated, usually from 46.2 µM), inactives show top-dose activity change, negative = growth inhibition, most hits filed as inhibitors; 15% of 420,000 active; AID 686978, 2013; also: potency is read from the fitted curve at half-maximal effect; % is scaled to controls: 0 for no effect and ±100 for the full control effect; nearly all actives have a fitted effect of over 55% in size
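Seeded 400 DT40-hTDP1 cells/well (vehicle DMSO, no 20 nM CPT); pinned compounds; ≥48 hr at 37 °C; CellTiter-Glo luminescence as viability measure.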
IL-1B inflam inh: inflammasome signaling inhibition, IL-1 beta readout | THP-1 LPS/ATP IL-1B secretion, AlphaLISA, 16 h; hits give low values | activity change, % at 57.5 µM | 4.7% of 360,000 active; in the data active = activity change below about -50%; inconclusive = mostly about -30% to -49%; also: % is scaled to controls: 0 for no effect and ±100 for the full control effect
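THP-1 cells pretreated 1 hr with compounds (up to 57.5 uM final), then stimulated with LPS (250 ng/mL final) plus ATP (1.25 mM final); secreted IL-1B measured by AlphaLISA after 16 hr, decreased signal indicating inhibition.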
* hit, by the source's call; ? = inconclusive; . = no result given; [ ] = remark or other dose. Unless noted, calls follow the shape of the dose curve; as a rule, active = well fitted curve in the direction sought with a large enough effect; inconclusive = small, poorly fitted or top-dose-only effect, or another doubt; inactive = no such curve, though single readings can be large; an effect the other way counts as inactive or inconclusive.

SMILES	MCF10A rerep	Chronic BCR inh	TDP1 cell CPT	SW480 rereplic	TDP1 cell noCPT	IL-1B inflam inh
O=C(NCC(c1cccnc1)N1CCN(Cc2ccccc2)CC1)C(=O)Nc1cccc(Cl)c1 (centres undefined)	.	.	15µM*	.	13µM*	.
CC(C)OP(=O)(OC(C)C)C1(NS(=O)(=O)c2ccc(Cl)cc2)C=C(Cl)C(=O)C(Cl)=C1	-4%	14%	?	-1%	?	-4
CCOC(=O)c1c(-c2ccccc2)oc2ccc(NS(=O)(=O)c3ccc(C)cc3)cc12	.	.	2.9µM*	.	2.9µM*	.
Cc1ccc(NC(=O)c2cc(N3CCOCC3)nc3ccccc23)cc1	-4%	-2%	23µM*	2%	?	-5
COc1ccc(OCC(=O)N2CCN(S(=O)(=O)c3ccccc3[N+](=O)[O-])CC2)cc1	-11%	-1%	-5%	-16%	-10%	7
O=c1cc(Nc2ccc3c(c2)OCCO3)[nH]c(=O)n1-c1ccc(Cl)cc1	6%	-13%	23µM*	-6%	18µM*	-1
COc1ccc(N(CC(=O)Nc2ccccc2F)S(=O)(=O)c2ccc(OC)c(OC)c2)cc1	-6%	?	?	-40%	?	-3
O=C(COc1cc(F)ccc1[N+](=O)[O-])NCCCc1ccccc1	0%	-13%	-5%	?	-20%	-22
CCC1CCCCN1CCCNC(=O)c1ccc(N2CCCC2=O)cc1 (centres undefined)	13%	-3%	1%	-4%	15%	31
CCOc1[nH]n(-c2ccc(Cl)cc2)c(=O)c1C=Nc1ccc(OC)cc1	1%	-2%	?	-9%	?	-15
c1ccc2c(c1)CCN(c1ncnc3c1[nH]c1ccccc13)C2	?	?	4.6µM*	?	4.6µM*	-84*
CCOc1cc(/C=C/c2ccc3cccc([N+](=O)[O-])c3n2)cc(Cl)c1O	26%	?	?	16%	?	8
CN(C)c1ccc(-c2cncnc2N(C)Cc2ccco2)cc1	.	.	?	.	-16%	.
COc1ccc(N(CC(=O)N2CCN(C)CC2)S(=O)(=O)c2cc(C)ccc2OC)cc1Cl	-2%	-5%	2%	0%	-5%	8
CC(C)OC(=O)CC(=O)c1sc2nc3c(cc2c1N)CN(C)CC3	5%	-1%	?	-2%	?	11
CCC(C)(C(=O)NC1CCCC1)N(Cc1ccco1)C(=O)c1ccc2c(c1)OCO2 (centres undefined)	8%	1%	9.2µM*	-4%	7.3µM*	-4
CCCCc1ccc(NC(=S)NCc2ccc(OC)cc2)cc1	1%	?	?	30%	18µM*	-9
CCCn1nnc(NC(=S)NC(=O)C(C)(C)C)n1	-1%	-7%	?	-5%	?	16
CN(C)CCCN(C(=O)CCS(=O)(=O)c1ccccc1)c1nc2cc3c(cc2s1)OCO3	5.2µM*	?	1.3µM*	?	1.5µM*	-107*
Cn1c(=O)n(-c2ccc(F)c(Cl)c2)c(=O)c2sc3ccccc3c21	.	.	-26%	.	-25%	.
CC(N)CCCP(=O)(O)O (centres undefined)	.	.	-21%	.	-11%	.
CCOc1ccc(NC(=O)CN(C)C(=O)CCCOc2ccc(Cl)c(C)c2)cc1OCC	?	?	15µM*	-1%	23µM*	-16
Cc1occc1-c1nnc(SCC(=O)NC2CCC(C)CC2)o1 (centres undefined)	16%	0%	-20%	-8%	?	-11
O=C(Cc1ccc(NC(=O)C2CCCN(C(=O)C3CC3)C2)cc1)Nc1ccc(C(=O)N2CCOCC2)cc1 (centres undefined)	?	.	4%	14%[9.22 µM]	-6%	3

Source: PubChem
